Results with a measured potency or affinity are listed apart. Values without a mark were called inactive. The rule behind the calls is not given here.
Experiment: A549 cell cytotoxicity, dose response, cytotoxicity control, plate reader, cherry-pick, antagonist series (AID 743412)
Conditions: series mostly up to 26 µM; activity change, negative = cytotoxicity: at the top concentration
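Note: 0% = neutral control wells and -100% = positive control wells.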

| Compound | activity change, negative = cytotoxicity [%] |
| --- | --- |
| O=c1c2c(nc3cc(-c4ccc(F)cc4)[nH]n13)CCCC2 | 2.92 |
| Cc1ccc(-c2nnc(-c3ccccc3Br)o2)cc1 | -15.7 |
| COCCn1c(C)cc(C(=O)CSc2nc3ccccc3s2)c1C | -1.38 |
| CCc1ccn2cc(-c3cc(-c4ccccc4)no3)nc2c1 | -18.6 |
| O=C(Nc1nc2ccccc2s1)c1ccc2sc([C@H]3C[C@H](O)[C@@H](CO)O3)nc2c1 | -15.5 |
| Cc1ccc(C(=O)Nc2ccc3c(c2)OCCO3)c(Cl)c1 | 25.3 |
| COc1ccc(-c2[nH]ncc2-c2ccc3c(c2)OCCO3)c(O)c1 | -7.11 |
| c1ccc(-n2nnnc2Sc2ncnc3sc4c(c23)CCCC4)cc1 | -5.31 |
| CC1CCCN(c2ncnc3c2cnn3-c2ccccc2)C1 (configuration not stated) | -16.6 |
| Cc1ccc(-c2cc(C(=O)N(C)Cc3cnn(C)c3C)c3cc(Br)ccc3n2)cc1 | -8.84 |
| COc1ccc(CC(=O)Nc2cccc(-c3nnc(-c4cccc(C)c4)o3)c2)cc1OC | 9.32 |
| Cc1ccc(-c2nc(-c3ccncc3)no2)cc1C | -13.3 |
| Cc1csc(NC(=O)c2cnc3ccccc3n2)n1 | -6.51 |
| COc1ccc2nc(-c3ccc(F)cc3)sc2c1 | 22.4 |
| O=C(Nc1ccc(Cl)c(S(=O)(=O)N2CCOCC2)c1)c1ccc2c(c1)OCCO2 | 18.2 |
| O=C(Nc1nc(-c2ccc(S(=O)(=O)N3CCOCC3)cc2)cs1)c1ccccc1 | 1.95 |
| COc1cc(NC(=O)c2cccc3c(-c4cccnc4)coc23)cc(OC)c1OC | 2.96 |
| Cc1csc(NC(=O)c2ccc(OCC3CCCO3)cc2)n1 (configuration not stated) | -4.79 |
| C[C@@H]1CN([C@H](C)CO)C(=O)CCCn2nncc2CO[C@H]1CN(C)C(=O)Nc1cccc2ccccc12 | -7.1 |
| Cc1ccc(-c2csc(Nc3ccccn3)n2)cc1 | 10.8 |

| Compound | activity change, negative = cytotoxicity [%] |
| --- | --- |
| CC(C)(C)c1ccc(-c2nc(-c3ccncc3)no2)cc1 | 7.98 |
| CN(C)c1ccc(C(=O)Nc2nc3c(s2)CCCC3)cc1 | -19.1 |
| O=C(O)c1ccc(N/N=C/c2c[nH]c3ccccc23)cc1 | -5.6 |
| CCC(=O)Nc1cc2nn(-c3ccc(OC)cc3)nc2cc1C | 9.09 |
| O=C(O)c1cccc(-c2noc(-c3cccc(Cl)c3)n2)c1 | -0.606 |
| Cc1cc(C)c(Cc2c(C)nc3c(C(=O)NCc4ccco4)cnn3c2C)c(C)c1 | -26.8 |
| Cn1cccc1C(=O)OCC(=O)Nc1ccc2c(c1)OCCO2 | 12.6 |
| COc1ccccc1CCn1cnc(-c2ccccc2OC)c1C(C)C | -11.8 |
| C[C@H](CO)N1C[C@H](C)[C@H](CN(C)C(=O)Cc2ccccc2)OCCCC[C@H](C)Oc2ccc(NC(=O)Nc3ccc(C(F)(F)F)cc3)cc2C1=O | -31.9 |
| Cc1cc(C(=O)COC(=O)c2ccccc2O)c(C)n1CC1CCCO1 (configuration not stated) | -7.7 |
| c1ccc(COc2ccc(OCCCN3CCCC3)cc2)cc1 | -25.5 |
| COc1ccc(-n2nnnc2-c2nc3ccccc3s2)cc1 | -7.93 |
| O=C(Cn1ncc(Cl)c(Cl)c1=O)c1ccc2c(c1)OCCO2 | -71.9 |
| O=C(NCCc1ccccc1)c1ccc2c(c1)OCCO2 | -1.96 |
| COc1cc(SC)ccc1C(=O)Nc1ncc(C)s1 | 2.28 |
| COc1ccc(-c2csc(NC(=O)c3ccc(OCC(=O)N4CCOCC4)c(OC)c3)n2)cc1 | -12.6 |
| COc1ccc(-n2ncc3c(N4CCC(C)CC4)ncnc32)cc1 | -0.823 |
| CCn1c(C)cc(C(=O)CN2C(=O)c3ccccc3S2(=O)=O)c1C | 7.37 |
| O=C(Nc1ccccc1)c1cn2ccccc2n1 | 2.48 |

Experiment: toxicity toward HepG2 liver cells – cell-based, plate reader, cherry-pick, antagonist series, cytotoxicity control, dose response (AID 743416)
Conditions: series mostly up to 26 µM; activity change, negative = cytotoxicity: at the top concentration

| Compound | activity change, negative = cytotoxicity [%] |
| --- | --- |
| Cc1ccc(-c2nnc(-c3ccccc3Br)o2)cc1 | -3.72 |
| Cc1ccc(C(=O)Nc2ccc3c(c2)OCCO3)c(Cl)c1 | -5.88 |
| O=C(Nc1ccc(Cl)c(S(=O)(=O)N2CCOCC2)c1)c1ccc2c(c1)OCCO2 | -16.1 |
| Cc1csc(NC(=O)c2ccc(OCC3CCCO3)cc2)n1 (configuration not stated) | -5.04 |
| Cn1cccc1C(=O)OCC(=O)Nc1ccc2c(c1)OCCO2 | 7.53 |
| Cc1cc(C(=O)COC(=O)c2ccccc2O)c(C)n1CC1CCCO1 (configuration not stated) | 0.213 |
| COc1cc(SC)ccc1C(=O)Nc1ncc(C)s1 | 3.94 |
| CCn1c(C)cc(C(=O)CN2C(=O)c3ccccc3S2(=O)=O)c1C | 10.8 |

Reference: PubChem BioAssay
